Only some compounds are listed: those with a hit (about 1.5% of all), similar ones and a draw of the others.
RTF Ca sens inh: cardiac RTF calcium desensitization; P19429+P45379; IANBD-labeled cardiac RTF, Ca2+ fluorescence; inhibition, % at 7.15 µM; 0.12% of 340,000 active;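 active means inhibition above the mean inhibition of all tested compounds plus 3 SD, cut at about 17% in these data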;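 further: assay run at fixed EC70 calcium of 1.6 mM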
RTF Ca sens act: increases calcium sensitivity of human cardiac regulated thin filaments; P19429+P45379; IANBD-labeled TnC RTF fluorescence at EC20 calcium; 0% EC20 calcium, 100% full calcium; activation, % at 7.2 µM; 0.24% of 340,000 active;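 active means activation above the mean over all tested compounds plus 3 SD, cut at about 30% in these data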;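 further: rise in fluorescence read as greater calcium sensitivity of cardiac thin filaments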
CRFR2-BP antag: antagonists of CRF-binding protein/CRF-R2 receptor complex; HEK293 CRF-R2/CRF-BP, CRF-induced calcium fluorescence; inhibition, % at 11.8 µM; 0.59% of 350,000 active;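 active means inhibition of the ligand-induced calcium signal above about 50% at the single tested concentration, limit read from the data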
IDE cell inh: inhibitors of human insulin-degrading enzyme in cells. HEK cells, FAbetaB cleavage, fluorescence polarization. inhibition, % at 5.59 µM. 0.41% of 320,000 active. AID 434962;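 active means percent inhibition above the average of all tested compounds plus 3 SD, set per screening campaign, cut at about 16% in these data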;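 further: IDE supplied by intact live HEK cells; FP after avidin binding of uncleaved biotin substrate so inhibition keeps polarization high; 0% = DMSO wells and 100% = 60 µM reference IDE inhibitor Ii1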
Target sequence (P14735 whole entry, looked up): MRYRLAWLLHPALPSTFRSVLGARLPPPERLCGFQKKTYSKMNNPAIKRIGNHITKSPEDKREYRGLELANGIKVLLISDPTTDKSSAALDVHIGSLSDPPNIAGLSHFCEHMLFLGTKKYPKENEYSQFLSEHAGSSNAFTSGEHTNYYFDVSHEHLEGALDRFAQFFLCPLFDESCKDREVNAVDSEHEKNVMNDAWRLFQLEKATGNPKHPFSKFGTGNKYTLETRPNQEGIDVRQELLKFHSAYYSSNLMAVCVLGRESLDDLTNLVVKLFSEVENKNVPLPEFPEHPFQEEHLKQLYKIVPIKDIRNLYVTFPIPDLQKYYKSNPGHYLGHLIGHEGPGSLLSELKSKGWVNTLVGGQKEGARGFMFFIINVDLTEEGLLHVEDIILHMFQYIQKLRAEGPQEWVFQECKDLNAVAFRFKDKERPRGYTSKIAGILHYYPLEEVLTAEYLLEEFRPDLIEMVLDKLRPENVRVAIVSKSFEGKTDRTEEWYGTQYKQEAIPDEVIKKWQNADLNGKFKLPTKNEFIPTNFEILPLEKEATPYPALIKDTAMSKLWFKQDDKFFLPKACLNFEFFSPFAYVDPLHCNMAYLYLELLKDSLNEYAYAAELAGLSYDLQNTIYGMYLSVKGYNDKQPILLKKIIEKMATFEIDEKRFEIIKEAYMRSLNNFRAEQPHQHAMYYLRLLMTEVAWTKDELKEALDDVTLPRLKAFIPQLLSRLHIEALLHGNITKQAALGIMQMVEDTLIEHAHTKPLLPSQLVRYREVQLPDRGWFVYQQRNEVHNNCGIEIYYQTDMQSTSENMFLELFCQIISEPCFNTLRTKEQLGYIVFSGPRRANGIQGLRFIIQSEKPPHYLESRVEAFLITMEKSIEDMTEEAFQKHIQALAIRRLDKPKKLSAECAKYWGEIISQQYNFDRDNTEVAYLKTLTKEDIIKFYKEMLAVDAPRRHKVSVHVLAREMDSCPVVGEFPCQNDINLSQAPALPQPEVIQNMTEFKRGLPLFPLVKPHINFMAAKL
CRFR2-BP ag: CRF-BP/CRF-R2 complex agonism; HEK293 CRF-R2/CRF-BP, calcium dye fluorescence (FLIPR); percent of saturating CRF peptide response; activation, % at 13.2 µM; 0.46% of 350,000 active; AID 588473;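 active means activation of at least 50%, plus an integration ratio under a set limit after plate pattern correction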;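 further: plate controls were neutral control wells without compound for no effect and CRF at EC100 for full effect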
IDE act: boosts human insulin-degrading enzyme activity in HEK cells; P14735; FAbeta-B cleavage, fluorescence polarization; 0% vehicle, 100% cell-free pure enzyme wells; activation, % at 5.96 µM; 0.073% of 340,000 active; AID 493087;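 active means activation above the mean of all tested compounds plus 3 SD, set per screening campaign, cut at about 17% in these data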
Active calls of the source: *.

What do the screens show for `COc1ccccc1N1CCN(C(=O)C(=O)c2cn(CC(=O)N3CCCC3)c3ccccc23)CC1`?
RTF Ca sens inh: 2; RTF Ca sens act: 2; CRFR2-BP antag: 62*; IDE cell inh: -2; CRFR2-BP ag: -1; IDE act: 4

What do the screens show for `Cc1cnc(C2OCCO2)c2cccc(N)c12`?
CRFR2-BP antag: -7; CRFR2-BP ag: 0

How did Fc1ccc(C(c2nnnn2CCc2ccccc2)N2CCCc3ccccc32)cc1 (stereo unspecified) do in these assays?
RTF Ca sens inh: 5; RTF Ca sens act: -8; CRFR2-BP antag: 3; IDE cell inh: 4; CRFR2-BP ag: 1; IDE act: -1

What do the screens show for `Cc1ccc(NC(=O)Cn2cnc([N+](=O)[O-])c2)cc1C`?
RTF Ca sens inh: -3; RTF Ca sens act: -6; CRFR2-BP antag: -14; IDE cell inh: -1; CRFR2-BP ag: 2; IDE act: 0

Results for Brc1ccc(-c2csc(N3CCOCC3)n2)cc1 ?
RTF Ca sens inh: 2; RTF Ca sens act: -2; CRFR2-BP antag: -7; IDE cell inh: -5; CRFR2-BP ag: 0; IDE act: -7

How did COC(=O)COc1ccc(Oc2nc(SC)nc(N(C)C)n2)nn1 do in these assays?
RTF Ca sens inh: -9; RTF Ca sens act: 6; CRFR2-BP antag: -55; IDE cell inh: 0; CRFR2-BP ag: 55*; IDE act: 2

How did CCOC(=O)C1=C(CN2CCN(C(=O)c3ccco3)CC2)NC(=O)NC1c1ccc(C)cc1 (stereo unspecified) do in these assays?
RTF Ca sens inh: -9; RTF Ca sens act: -3; CRFR2-BP antag: -3; IDE cell inh: -7; CRFR2-BP ag: -1; IDE act: 5

How did O=C1CC2CS(=O)(=O)CC2N1c1ccc(Oc2ccccc2)cc1 (stereo unspecified) do in these assays?
RTF Ca sens inh: 5; RTF Ca sens act: 7; CRFR2-BP antag: 121*; IDE cell inh: 0; CRFR2-BP ag: -5; IDE act: -1

Results for COC(=O)c1scc(C)c1NC(=O)c1ccccc1F ?
RTF Ca sens inh: -5; RTF Ca sens act: 2; CRFR2-BP antag: -179; IDE cell inh: 2; CRFR2-BP ag: 204*; IDE act: -3

Results for Cc1c(-n2cc(C(=O)c3ccccc3O)cc(C#N)c2=O)c(=O)n(-c2ccccc2)n1C ?
RTF Ca sens inh: -3; RTF Ca sens act: 12; CRFR2-BP antag: 23; IDE cell inh: 7; CRFR2-BP ag: 139*; IDE act: -2

How did O=C(Nc1sc(-c2ccccc2)cc1C(=O)O)c1ccccc1 do in these assays?
RTF Ca sens inh: 3; RTF Ca sens act: 0; CRFR2-BP antag: 52*; IDE cell inh: -1; CRFR2-BP ag: -2; IDE act: 10

How did COc1ccc(-n2ncc3c(SCC(=O)N4CCN(c5ccccc5OC)CC4)ncnc32)cc1 do in these assays?
RTF Ca sens inh: -1; RTF Ca sens act: -1; CRFR2-BP antag: -16; IDE cell inh: 1; CRFR2-BP ag: 1; IDE act: 2

Results for O=C(Cn1nc(Cl)nc1Cl)c1ccccc1 ?
RTF Ca sens inh: -4; RTF Ca sens act: 0; CRFR2-BP antag: 5; IDE cell inh: -6; CRFR2-BP ag: -1; IDE act: 7

How did CC(C)(C)c1ccc(/C=C2\Oc3cc(O)ccc3C2=O)cc1 do in these assays?
RTF Ca sens inh: -21; RTF Ca sens act: 9; CRFR2-BP antag: -13; IDE cell inh: 13; CRFR2-BP ag: 16; IDE act: -2

What do the screens show for `COc1ccc(-c2csc(NC(=O)c3ccccc3NS(=O)(=O)c3ccc(F)c(F)c3)n2)cc1`?
RTF Ca sens inh: -8; RTF Ca sens act: -1; CRFR2-BP antag: 84*; IDE cell inh: -5; CRFR2-BP ag: 43; IDE act: 2

How did CCc1cc(-c2nnn(-c3cc(C(C)C)ccc3C)c2CC)ccc1-c1cn(CCc2c[nH]c3ccccc23)nn1 do in these assays?
CRFR2-BP antag: -10; CRFR2-BP ag: 4

Results for Cc1cc(C(=O)NNC(=O)C(CCC(N)=O)NS(=O)(=O)c2ccc(Cl)cc2)c(C)o1 (stereo unspecified) ?
RTF Ca sens inh: 1; RTF Ca sens act: 1; CRFR2-BP antag: 67*; IDE cell inh: 8; CRFR2-BP ag: 0; IDE act: 3
